FGF22 binding: binders of human FGF22 protein, primary screen, FGF22 synaptogenesis inhibitor project, biophysical, thermal shift, single point; recombinant FGF22 thermal shift, SYPRO orange fluorescence; percent of sucrose octasulfate shift, DMSO zero; activity (Tm shift, normalised), % at 9.99 µM; 340,000 tested, 1.5% active; AID 651658, 2012;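 active = mean Tm shift, scaled 0 neutral to 100 positive control, at about 1.3% or above, every replicate too, limit read from the data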
ERAP1 inh: human ERAP1 aminopeptidase inhibitors, primary screen, biochemical, single point, plate reader. inhibition, % at 10.7 µM. AID 652197, 2013. recombinant ERAP1, Leu-AMC fluorescence, 60 min. Endoplasmic reticulum aminopeptidase 1 (Homo sapiens), Q9NZ08. 340,000 tested, 0.15% active;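 active = mean replicate inhibition of at least 30%, or all replicates individually reaching that 30% level; inactive = mean below 30% and not every replicate reaching it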;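 also: 0% = neutral control wells and 100% = L-leucinethiol positive control wells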
Target sequence (Q9NZ08 whole entry, looked up): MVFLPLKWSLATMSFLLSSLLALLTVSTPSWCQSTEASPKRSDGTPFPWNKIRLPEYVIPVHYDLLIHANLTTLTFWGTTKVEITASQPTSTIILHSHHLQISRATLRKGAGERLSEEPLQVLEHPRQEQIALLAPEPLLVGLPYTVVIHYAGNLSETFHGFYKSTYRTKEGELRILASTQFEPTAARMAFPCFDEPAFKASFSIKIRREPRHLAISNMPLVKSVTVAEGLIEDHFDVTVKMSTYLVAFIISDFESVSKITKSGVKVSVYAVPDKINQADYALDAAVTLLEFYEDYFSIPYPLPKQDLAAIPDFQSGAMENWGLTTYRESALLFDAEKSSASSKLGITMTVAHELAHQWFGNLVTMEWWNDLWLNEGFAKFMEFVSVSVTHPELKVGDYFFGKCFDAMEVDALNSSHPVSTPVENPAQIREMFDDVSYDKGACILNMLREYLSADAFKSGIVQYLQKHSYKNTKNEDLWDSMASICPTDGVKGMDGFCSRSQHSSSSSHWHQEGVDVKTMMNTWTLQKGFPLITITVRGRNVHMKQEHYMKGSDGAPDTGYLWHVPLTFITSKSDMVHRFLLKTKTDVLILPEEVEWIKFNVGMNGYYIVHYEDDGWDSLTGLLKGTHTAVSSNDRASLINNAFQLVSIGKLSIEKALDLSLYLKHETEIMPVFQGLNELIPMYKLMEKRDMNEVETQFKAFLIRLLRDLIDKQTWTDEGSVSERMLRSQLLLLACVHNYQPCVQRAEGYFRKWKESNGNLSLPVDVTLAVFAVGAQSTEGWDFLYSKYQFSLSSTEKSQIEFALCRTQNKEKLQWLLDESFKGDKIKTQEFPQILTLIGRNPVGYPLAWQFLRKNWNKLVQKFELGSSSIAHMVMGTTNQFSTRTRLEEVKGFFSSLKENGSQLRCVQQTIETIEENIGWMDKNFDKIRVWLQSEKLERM
SIRT5 inh: SIRT5 desuccinylase inhibitors, primary screen, biochemical, fluorescence imaging, single point, set 5 | Purified SirT5, succinyl-peptide AMC, trypsin-coupled fluorescence | inhibition, % at 15 µM | 330,000 tested, 1.1% active; in the data active = inhibition above about 15%
Casp6 inh: human caspase-6 inhibitors, primary screen, biochemical, VEID-R110 fluorescence, single point, set 2 | P55212 | purified caspase-6, Z-VEID-R110 cleavage fluorescence | inhibition, % at 12.5 µM | 350,000 tested, 0.53% active;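 active = mean inhibition across replicates at least about 35%, with every replicate also reaching that limit, limit read from the data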;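 also: 0% = median of neutral control wells and 100% = no fluorescence left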
An asterisk follows results filed as active; · = not tested or not shown. Hits are enriched below; roughly 3.1% of the tested compounds scored in any of these assays.

SMILES	FGF22 binding	ERAP1 inh	SIRT5 inh	Casp6 inh
CCCNC(=O)Cn1c(=O)/c(=C/c2ccc(-c3cccc([N+](=O)[O-])c3)o2)s/c1=C\C(=O)C(C)(C)C	44*	-1	·	-4
CC(C)CC1C(=O)N(Cc2cn(Cc3ccco3)nn2)CCS(=O)(=O)N1Cc1ccc(-c2ccc(F)cc2)cc1 (stereo not given)	0	-5	18*	0
CCCCc1ccc(NC(=S)N2CCN(c3ncccn3)CC2)cc1	43*	3	-3	-1
Cc1cccc(OCC(=O)Nc2ccc(C(=O)NCC(C)C)cc2)c1	44*	1	1	-4
CCOc1cccc(CN2CCCC(N3CCc4ccccc4C3)C2)c1O (stereo not given)	0	-2	-2	-2
COc1ccc(Oc2ccc(N/C=C/C(=O)C(C)(C)C)cc2)cc1	0	-4	-3	0
CC/C=C\C/C=C\C/C=C\CCCCCCCC(=O)O	0	-1	17*	35
O=C(O)Cc1ccc(Nc2cnn(C34CC5CC(CC(CC(=O)O)(C5)C3)C4)c(=O)c2Cl)cc1	0	1	15*	5
NC(=O)c1ccsc1NC(=O)CSc1nnc(Nc2ccccc2)s1	1.5*	5	-2	-1
COc1ccc2c3c([nH]c2c1)[C@@H](CO)N(Cc1nccs1)CC31CN(C(=O)C2CCCC2)C1	0	0	4	1
O=C(CN1C(=O)/C(=C/c2ccco2)SC1=S)Nc1ccc(O)c(C(=O)O)c1	·	0	53*	0
COc1ccc(C(=O)CSc2n[nH]c(=O)[nH]c2=O)cc1	43*	6	1	-1
Cc1ccc(S(=O)(=O)Nc2ccc3c(c2)C(=O)N([C@@H](C)CO)C[C@@H](C)[C@@H](CN(C)C(=O)Nc2cccc4ccccc24)OCCCC[C@H](C)O3)cc1	0	-2	-1	-1
COc1cccc(NC(=O)CN(C)C(=O)c2ccc(N3CCOCC3)c([N+](=O)[O-])c2)c1	0	3	11	4
COc1cc(NC(=O)c2ccnc(N)c2)cc(C(=O)Nc2cccc(C(F)(F)F)c2)c1	0	-3	-3	7
CCOC(=O)/C(=C/c1ccc(OC(=O)c2ccncc2)cc1)C(C)=O	44*	-2	-3	0
C[C@@H]1CN([C@@H](C)CO)C(=O)CCCn2cc(nn2)CO[C@H]1CN(C)CC1CCCCC1	0	0	-3	1
C[C@@H]1CCCCO[C@H](CN(C)C(=O)Nc2ccc3c(c2)OCO3)[C@@H](C)CN([C@H](C)CO)C(=O)c2cc(NS(C)(=O)=O)ccc2O1	0	-2	0	2
O=C(CN1CCOCC1)NCC[C@@H]1CC[C@H](NC(=O)Cc2ccccn2)[C@H](CO)O1	0	1	5	1
CN(C)CCCNC(=O)C[C@H]1C=C[C@H](NC(=O)Cc2cccnc2)[C@@H](CO)O1	0	2	1	2
O=C(Cc1cccnc1)N[C@@H]1CC[C@@H](CCn2cc(Cc3ccccc3)nn2)O[C@@H]1CO	0	-2	-3	2
O=C(Nc1ccnn1C1CCN(Cc2ccc(Cl)cc2)CC1)C1CCCC1	0	-1	-3	-2
COc1ccc(NC(=O)N(C)C[C@H]2Oc3ccc(NS(=O)(=O)c4ccccc4)cc3C(=O)N([C@H](C)CO)C[C@H]2C)cc1	0	4	-1	0
CC(C)C#Cc1ccc2c(c1)O[C@H](CN(C)C(=O)C1CC1)[C@@H](C)CN([C@H](C)CO)S2(=O)=O	0	0	0	-2
CC(C)C#Cc1cnc2c(c1)C(=O)N([C@H](C)CO)C[C@H](C)[C@@H](CN(C)Cc1cccc(F)c1)O2	0	5	7	-1
SMILES	FGF22 binding	ERAP1 inh	SIRT5 inh	Casp6 inh
C[C@H]1CN([C@@H](C)CO)C(=O)c2cc(C#CC3CCCCC3)cnc2O[C@@H]1CN(C)C(=O)Nc1ccccc1	0	·	15*	·
Cc1ccc(S(=O)(=O)Nc2ccc3c(c2)C(=O)N([C@H](C)CO)C[C@@H](C)[C@@H](CN(C)S(=O)(=O)c2c(C)noc2C)OCCCC[C@H](C)O3)cc1	0	1	11	2
C[C@H](CO)N1C[C@H](C)[C@@H](CN(C)C(=O)NC2CCCCC2)Oc2cc(C#Cc3ccc(F)cc3)ccc2S1(=O)=O	0	4	18*	-3
O=C(CSc1ccsc1[N+](=O)[O-])Nc1cccc(F)c1	0	-2	1	41*
COc1ccc(NC(=O)Nc2ccc3c(c2)C(=O)N([C@@H](C)CO)C[C@@H](C)[C@H](CN(C)Cc2ccc4c(c2)OCO4)OCCCC[C@H](C)O3)cc1	0	-1	-2	-1
Cc1noc(C)c1NC(=O)Nc1cccc2c1O[C@@H](CN(C)S(=O)(=O)c1cn(C)cn1)[C@@H](C)CN([C@H](C)CO)C2=O	0	0	1	-1
Cc1ccc(C)c(OCCC(=O)N2CCN(S(=O)(=O)c3cc(F)ccc3F)CC2)c1	0	1	0	45*
COc1ccc(NC(=O)Nc2ccc3c(c2)CC(=O)N([C@@H](C)CO)C[C@@H](C)[C@@H](CN(C)S(=O)(=O)c2ccc(C)cc2)O3)cc1	-1	-8	1	2
CC(C)CC#Cc1ccc2c(c1)O[C@H](CN(C)C(=O)c1ccccc1)[C@@H](C)CN([C@@H](C)CO)S2(=O)=O	0	0	8	-1
CO[C@@H]1CN(C)C(=O)c2ccc(NC(=O)C3CC3)cc2OC[C@H](C)N(C(=O)c2cnccn2)C[C@@H]1C	0	-3	0	0
COc1cc2c(cc1OC)CN(C(=O)c1cc(COc3ccccc3SC)on1)CC2	0	0	·	-3
O=C(O)CCC(=O)Nc1ccc(SSc2ccc(NC(=O)CCC(=O)O)cc2)cc1	·	38*	0	·
O=C(C[C@@H]1C[C@@H]2c3cc(NC(=O)C4CCC4)ccc3O[C@@H]2[C@H](CO)O1)NCc1cc(F)ccc1F	0	-1	4	-1
NS(=O)(=O)c1ccc(NC(=S)NCc2ccc(F)cc2)cc1	0	1	-3	-2
COc1ccc(NC(=O)N(C)C[C@@H]2Oc3c(NS(C)(=O)=O)cccc3C(=O)N([C@H](C)CO)C[C@@H]2C)cc1	0	-2	-6	1
Cc1ccc(/C=C/C(=O)N2CCN(c3cccc(C(F)(F)F)c3)CC2)cc1	0	2	30*	-1
C[C@@H]1CN([C@@H](C)CO)C(=O)c2cccc(NC(=O)C3CCCCC3)c2O[C@H]1CN(C)S(=O)(=O)c1ccc(F)cc1	0	0	-8	3
CC(C)NC(=O)Nc1cccc2c1O[C@@H](CN(C)Cc1ccc(C(=O)O)cc1)[C@@H](C)CN([C@@H](C)CO)C2=O	0	1	-1	2
O=C(NCCCn1ccnc1)c1ccc(Cl)cc1[N+](=O)[O-]	43*	-1	-1	-10

Compound activity deposited in PubChem BioAssay by Broad Institute.
